# Results taken from PubChem BioAssay (NCATS).
# Several values for one entry are separate records, joined by “and”; a condition that tells them apart may be missing. Identical values can stand only once. Records with an inconclusive call do not appear. Some structures have more than one record in an assay (separate samples or runs), and their calls can disagree. For some assays here: Potency and affinity values are given separately. Activity calls are given as the source filed them. Unless noted, how the calls were made is not given here.
# What was measured:
# [1] = qHTS Assay for Identifying Gametocytocidal Compounds (AID 743244; active means well fitted curve in the direction sought with a large enough effect; an effect the other way counts as inactive or inconclusive; further: potency means the concentration at half of the fitted maximal effect;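 on max response: on the % scale 0 is the no-effect control and ±100 the full control effect; actives lower the fluorescent signal which means gametocytes are killed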); settings: P. falciparum 3D7 stage III-V gametocytes, alamarBlue, 72 h; max response: stronger effect = lower value
# Procedure, shortened: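 In this qHTS viability screen, late-stage 3D7 gametocytes are incubated with compound for 72 h, then with alamarBlue for 24 h; reduced resorufin fluorescence marks killing.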
# [2] = Ebola virus entry assay, green fluorescence channel
# [3] = Ebola virus entry assay, blue channel fluorescence
# [4] = Ebola virus entry assay, ratio channel
# [5] = Ebola virus entry assay, green channel fluorescence
# [6] = Ebola virus entry assay, reporter ratio channel; AC50: Channel type: primary unless noted; outcome: Channel type: primary unless noted
# [7] = Ebola virus entry assay, blue channel (ratio component)
# [8] = qHTS profiling of the MIPE4 collection as inhibitors of Plasmodium falciparum (3D7) proliferation (AID 743344);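 further: scaled between DMSO vehicle wells and 0.29 µM artemisinin as full inhibition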; settings: P. falciparum 3D7 in erythrocytes, SYBR Green DNA fluorescence, 72 h; at 28.5 µM (top of the series) unless noted
# Procedure, shortened: (§1)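 Parasite DNA was quantified by SYBR Green I fluorescence (ex 485, em 535 nm) after overnight lysis in saponin/Triton buffer at room temperature. Cultures at 0.3% parasitemia and 2.5% hematocrit were first exposed to compound for 72 h at 37 C; signals were normalised to artemisinin (0.29 uM) and vehicle wells.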
# [9] = qHTS profiling of the MIPE4 collection as inhibitors of Plasmodium falciparum (DD2) proliferation (AID 743345); settings: P. falciparum Dd2 in erythrocytes, SYBR Green DNA, 72 h; at 28.5 µM (top of the series) unless noted
# Procedure, shortened: as §1
# [10] = qHTS profiling of the MIPE4 collection as inhibitors of Plasmodium falciparum (DD2) proliferation (Rep 2) (AID 743346); settings: P. falciparum Dd2 in erythrocytes, SYBR Green DNA, 72 h; at 28.5 µM (top of the series) unless noted
# Procedure, shortened: as §1
# [11] = qHTS profiling of the MIPE4 collection as inhibitors of Plasmodium falciparum (HB3) proliferation (AID 743347);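 further: plate controls were DMSO vehicle wells for no effect and artemisinin wells for full effect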; settings: P. falciparum HB3 in erythrocytes, SYBR Green DNA, 72 h; at 28.5 µM (top of the series) unless noted
# Procedure, shortened: as §1
# [12] = qHTS assay for cell viability of HEK293 cells (AID 743288; active means well fitted curve in the direction sought with a large enough effect; an effect the other way counts as inactive or inconclusive; further: nearly all actives have a fitted effect of over 50% in size; further: potency means the concentration at half of the fitted maximal effect; on max response: on the % scale 0 is the no-effect control and ±100 the full control effect); settings: ATP luminescence (CellTiter-Glo), 18 h; max response: stronger effect = lower value
# Procedure, shortened: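 Quantitative high-throughput screen: compounds were pinned onto parental HEK293 cells (2,000 per well) after a minimum 5 h settling at 37 C, incubated 18 h at 37 C, and intracellular ATP measured by luciferase luminescence.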
# [13] = qHTS assay for cell viability of the p53RE-bla HCT-116 cell line (AID 743292; active means well fitted curve in the direction sought with a large enough effect; an effect the other way counts as inactive or inconclusive; further: nearly all actives have a fitted effect of over 55% in size; further: potency means the concentration at half of the fitted maximal effect)
# Procedure, shortened: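 ATP-based luminescence, 16 h compound exposure at 37 C, p53RE-bla HCT-116 cells at 4,000/well.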
# Wherever efficacy is given: 0% is about no effect.
compound,measurement,setting,value
CCCN1CCC[C@@H]2Cc3[nH]ncc3C[C@H]21,max response,[1],-4.72% (inactive) and 8.32% (inactive) and 17.4% (inactive)
same,efficacy,[2],-15.1% (inactive)
same,outcome,[3],inactive
same,outcome,[4],inactive
same,outcome,[5],inactive
same,outcome,[6],inactive
same,outcome,[7],inactive
CCN(CC)C(=O)N[C@@H]1C=C2c3cccc4[nH]cc(c34)C[C@@H]2N(C)C1,Potency,[1],20 µM (active)
same,efficacy,[2],16% (inactive)
same,outcome,[3],inactive
same,outcome,[4],inactive
same,outcome,[5],inactive
same,AC50,[6],31.6 µM (active)
same,outcome,[7],inactive
O=[N+]([O-])c1cc([As](=O)(O)O)ccc1O,Potency,[1],3.98 µM (active)
same,efficacy,[2],-13% (inactive)
same,outcome,[3],inactive
same,outcome,[4],inactive
same,outcome,[5],inactive
same,outcome,[6],inactive
same,outcome,[7],inactive
CC(=O)[C@H]1CC[C@H]2[C@@H]3CC[C@H]4C[C@H](O)CC[C@]4(C)[C@H]3C(=O)C[C@]12C,max response,[1],-4.24% (inactive) and 9.55% (inactive)
same,efficacy,[2],-24.6% (inactive)
same,outcome,[3],inactive
same,outcome,[4],inactive
same,outcome,[5],inactive
same,outcome,[6],inactive
same,outcome,[7],inactive
C[C@@H]1CC(=O)NN=C1c1ccc(NN=C(C#N)C#N)cc1,efficacy,[2],-24% (inactive) and 20% (inactive)
same,outcome,[3],inactive
same,outcome,[4],inactive
same,outcome,[5],inactive
same,outcome,[6],inactive
same,outcome,[7],inactive
N[C@@H](Cc1ccc(Oc2cc(I)c(O)c(I)c2)c(I)c1)C(=O)O,max response,[1],-7.97% (inactive)
same,efficacy,[2],-32% (inactive)
same,outcome,[3],inactive
same,outcome,[4],inactive
same,outcome,[5],inactive
same,outcome,[6],inactive
same,outcome,[7],inactive
NN=C(N)N,max response,[1],9.75% (inactive) and 23.5% (inactive)
same,efficacy,[2],-37.7% (inactive)
same,outcome,[3],inactive
same,outcome,[4],inactive
same,outcome,[5],inactive
same,outcome,[6],inactive
same,outcome,[7],inactive
NP(N)(=O)NC(=O)c1ccc(F)cc1,max response,[1],-2.45% (inactive)
same,efficacy,[2],-25% (inactive)
same,outcome,[3],inactive
same,outcome,[4],inactive
same,outcome,[5],inactive
same,outcome,[6],inactive
same,outcome,[7],inactive
COc1cc2c(N3CCN(C(=O)Nc4ccc(OC(C)C)cc4)CC3)ncnc2cc1OCCCN1CCCCC1,efficacy,[2],52% (inactive)
same,AC50,[3],11.2 µM (active)
same,AC50,[4],10 µM (active)
same,AC50,[6],10 µM (active)
Cc1cccc(C)c1NC(=O)CN1CCN(CCCC(c2ccc(F)cc2)c2ccc(F)cc2)CC1,efficacy,[2],109% (inactive)
same,AC50,[3],3.16 µM (active)
same,AC50,[4],3.16 µM (active)
same,AC50,[6],3.16 µM (active)
Cc1cccc(C)c1NC(=O)CN1CCCC1=O,max response,[1],12.6% (inactive)
same,"parasite growth, % of DMSO control",[8],101%
same,"parasite growth remaining, % of DMSO control (lower = more inhibition)",[9],99.6%
same,"parasite growth, % of control (lower = inhibition)",[10],129%
same,"growth, % of control",[11],89.5%
same,efficacy,[2],-15.1% (inactive)
same,outcome,[3],inactive
same,outcome,[4],inactive
same,outcome,[5],inactive
same,outcome,[6],inactive
CNCC(O)c1ccc(O)cc1 (stereo unspecified),max response,[1],28.1% (inactive)
same,max response,[12],-7.41% (inactive)
same,Potency,[13],inactive
same,"parasite growth, % of DMSO control",[8],81.9%
same,"parasite growth remaining, % of DMSO control (lower = more inhibition)",[9],99.8%
same,"parasite growth, % of control (lower = inhibition)",[10],71%
same,"growth, % of control",[11],53.7%
same,efficacy,[2],-23.3% (inactive)
same,outcome,[3],inactive
same,outcome,[4],inactive
same,outcome,[5],inactive
same,outcome,[6],inactive
same,outcome,[7],inactive
Clc1ccc(CCC(Cn2ccnc2)Sc2c(Cl)cccc2Cl)cc1 (stereo unspecified),Potency,[1],7.94 µM (active)
same,efficacy,[2],-22% (inactive)
same,AC50,[3],25.1 µM (active)
same,AC50,[4],22.4 µM (active)
same,outcome,[5],inactive
same,AC50,[6],22.4 µM (active)
OC1(c2ccc(Cl)c(C(F)(F)F)c2)CCN(CCCC(c2ccc(F)cc2)c2ccc(F)cc2)CC1,efficacy,[2],-169% (inactive)
same,AC50,[3],5.01 µM (active)
same,AC50,[4],2.82 µM (active)
same,AC50,[6],2.82 µM (active)
CN(C)CCc1ccc(O)cc1,max response,[1],-0.843% (inactive)
same,"parasite growth, % of DMSO control",[8],103%
same,"parasite growth remaining, % of DMSO control (lower = more inhibition)",[9],95.5%
same,"parasite growth, % of control (lower = inhibition)",[10],111%
same,"growth, % of control",[11],104%
same,efficacy,[2],-10.6% (inactive)
same,outcome,[3],inactive
same,outcome,[4],inactive
same,outcome,[5],inactive
same,outcome,[6],inactive
same,outcome,[7],inactive
CC(C)C[C@H](NC(=O)[C@H](CCc1ccccc1)NC(=O)CN1CCOCC1)C(=O)N[C@@H](Cc1ccccc1)C(=O)N[C@@H](CC(C)C)C(=O)[C@@]1(C)CO1,efficacy,[2],-41% (inactive)
same,AC50,[3],0.316 µM (active)
same,AC50,[4],0.708 µM (active)
same,AC50,[6],0.708 µM (active)
COc1cccc2c1C(=O)c1c(O)c3c(c(O)c1C2=O)C[C@@](O)(C(=O)CO)C[C@@H]3O[C@H]1C[C@H](N)[C@H](O)[C@H](C)O1,efficacy,[2],89.6% (inactive)
same,AC50,[3],15.8 µM (active)
same,AC50,[4],14.1 µM (active)
same,AC50,[6],14.1 µM (active)
c1ccc(C2CC2)c(OCC2=NCCN2)c1,max response,[1],-3.84% (inactive) and 23.7% (inactive)
same,efficacy,[2],46.8% (inactive)
same,AC50,[3],39.8 µM (active)
same,outcome,[4],inactive
same,outcome,[5],inactive
same,AC50,[6],39.8 µM (active)
COC(=O)Nc1nc2ccc(C(=O)c3cccs3)cc2[nH]1,efficacy,[2],64.8% (inactive)
same,AC50,[3],0.708 µM (active)
same,AC50,[4],0.708 µM (active)
same,AC50,[6],0.708 µM (active)
same,outcome,[6],inactive [Channel type: confirmation]
Oc1ccccc1-c1ccccc1,Potency,[12],891 µM (active)
same,max response,[12],-4.38% (inactive) and -13.9% (inactive) and 2.52% (inactive)
same,Potency,[13],inactive and 708 µM (active)
same,efficacy,[2],11.7% (inactive)
same,outcome,[3],inactive
same,outcome,[4],inactive
same,outcome,[5],inactive
same,outcome,[6],inactive
Cc1ccc(-n2nc(C(C)(C)C)cc2NC(=O)Nc2ccc(OCCN3CCOCC3)c3ccccc23)cc1,efficacy,[2],134% (inactive)
same,AC50,[3],25.1 µM (active)
same,AC50,[4],20 µM (active)
same,AC50,[6],20 µM (active)
CCCCCCC[N+](CC)(CC)CCCCc1ccc(Cl)cc1,efficacy,[2],30.3% (inactive)
same,AC50,[3],39.8 µM (active)
same,outcome,[4],inactive
same,AC50,[6],39.8 µM (active)
COc1cc(Nc2c(C#N)cnc3cc(OCCCN4CCN(C)CC4)c(OC)cc23)c(Cl)cc1Cl,efficacy,[2],56% (inactive)
same,AC50,[3],2.82 µM (active)
same,AC50,[4],1.41 µM (active)
same,AC50,[6],1.41 µM (active)
